# Values joined by “and” are separate entries in the source; they are usually repeats but may differ in a detail not shown here. Equal values may be shown once. Unmarked numbers belong to inactive results. Inconclusive results are not listed. Entries that show only a call come without a potency. Active and inactive are the calls of the source. Unless noted, calls come from the whole dose curve; as a rule, active = well fitted curve in the direction sought with a large enough effect; inconclusive = small, poorly fitted or top-dose-only effect, or another doubt; inactive = no such curve, though single readings can be large; an effect the other way counts as inactive or inconclusive.
# Tests used:
# [1] = Cell Viability - HUV-EC-C (AID 542);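 note: cells exposed to compound for 40 hours; nearly all actives have a fitted effect of over 35% in size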; note: potency is the fitted concentration of half-maximal effect
# Summary of the method: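 Concentration-dependent ATP loss in HUV-EC-C cells is the measure. Exposure lasts 40 hr at 37 °C; luminescence follows CellTiter-Glo addition, and Hill fits give AC50.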
# [2] = Cell Viability - Mesenchymal (AID 546); details: mesenchymal cells viability, qHTS; activity change, negative = cytotoxicity: at 91.7 µM (top of the series);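 note: cells exposed to compound for 40 hours before reading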; note: potency is the fitted concentration of half-maximal effect
# Summary of the method: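 In this qHTS cytotoxicity format, glomerulus-derived human mesenchymal kidney cells received compound for 40 hr, then luciferase-based ATP quantitation. Concentration-response data were fitted with the Hill equation.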
# [3] = Cellular Toxicity (caspase-3) Jurkat (AID 655); details: Jurkat caspase-3 activation, luminescence; caspase-3 activation: at 92.2 µM (top of the series), DMSO = 0%, tamoxifen = 100%;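 note: cells exposed to compound for 16 h at 37 °C before reading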; note: potency is the fitted concentration of half-maximal effect
# Summary of the method: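 qHTS in human Jurkat T-cell leukemia line: 16 hr compound treatment at 37 °C, caspase-3/7 activity measured by Caspase-Glo luminescence. AC50 derived from Hill equation.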
# [4] = Cellular Toxicity (caspase-3) HUV-EC-C (AID 656); note: potency is the fitted concentration of half-maximal effect
# Summary of the method: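 Concentration-dependent caspase 3/7 induction was assessed in HUV-EC-C cells exposed for 16 hours. Data scaled between DMSO and tamoxifen (100 uM) controls.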
# [5] = Cellular Toxicity (caspase-3) SHSY5Y (AID 657); note: potency is the fitted concentration of half-maximal effect
# Summary of the method: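 Readout: caspase-cleaved peptide-aminoluciferin substrate driving luciferase light in SH-SY5Y neuroblastoma cells after 16 h treatment. Response normalized to DMSO and 10 uM staurosporine controls.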
# [6] = Cellular Toxicity (caspase-3) MRC-5 (AID 659)
# Summary of the method: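 Apoptosis readout in MRC-5 cells: luciferase light generated after caspase 3/7 cleaves a peptide-aminoluciferin substrate, measured post 16 hr compound incubation at 37 °C.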
# [7] = Cellular Toxicity (caspase-3) Mesangial (AID 660);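 note: combined caspase 3 and 7 activity read by Caspase-Glo luminescence; cells exposed to compound for 16 h before the caspase read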
# Summary of the method: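 AC50 values come from Hill-equation fits of caspase 3/7 activation, measured as Caspase-Glo luminescence in human glomerular mesangial cells exposed to compound for 16 h at 37 °C; 100% set by 100 uM tamoxifen.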
# [8] = Cellular Toxicity (caspase-3) SK-N-SH (AID 661)
# Summary of the method: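 Apoptosis readout in SK-N-SH neuroblastoma: Caspase-Glo 3/7 luminescence following 16 hr treatment in complete culture medium. Normalization used DMSO and 10 uM staurosporine controls.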
# [9] = Cellular Toxicity (caspase-3) N2a (AID 665);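 note: compound exposure lasted 16 h at 37 °C before readout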
# Summary of the method: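 Concentration-response qHTS: compound-induced caspase-3/7 luminescence in N2a cells (16 h, 37 °C), relative to DMSO and 10 uM staurosporine controls; AC50 obtained using the standard Hill equation.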
# [10] = Cellular Toxicity (caspase-3) NIH 3T3 (AID 666)
# Summary of the method: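 Activity: caspase-3/7 induction, NIH 3T3 cells, 16 hr treatment at 37°C, luminescent Caspase-Glo detection; AC50 via Hill equation.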
# [11] = Cellular Toxicity (caspase-3) Renal Proximal Tubule (AID 667); details: Potency: caspase-3 activation;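 note: cells exposed to compound for 16 hours at 37 °C before detection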; note: potency is the fitted concentration of half-maximal effect
# Summary of the method: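 Caspase-Glo 3/7 read-out, rat primary kidney proximal tubule cells. Compound exposure 16 h, 37 °C; detection after 1 h at RT. Activity scaled to DMSO and 10 uM staurosporine.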
# [12] = Cell Viability - LYMP1-002 - Assay at 16 hr (AID 948); note: potency is the fitted concentration of half-maximal effect
# Summary of the method: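 In this qHTS, lymphoblastoid LYMP1-002 cells (human) receive compounds for 16 hr at 37 C. Viability is taken from CellTiter-Glo ATP luminescence, and AC50 derives from standard Hill fits.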
# [13] = MultiTox-Fluor Cytotoxicity Assay - LYMP1-003 - Dead Cells (AID 961); note: nearly all actives have a fitted effect of over 70% in size; note: potency is the fitted concentration of half-maximal effect
# Summary of the method: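 Dead-cell protease release, detected as bis-AAF-R110 fluorescence at 485/520 nm, was measured in LYMP1-003 cells after 16 h compound treatment at 37 C. AC50 values came from Hill-modeled qHTS curves normalized to DMSO (0%) and 15 uM tetraoctylammonium bromide (100%).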
# [14] = Cell Viability - LYMP1-003 - Assay at 24 hr (AID 963); note: potency is the fitted concentration of half-maximal effect
# Summary of the method: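 The lymphoblastoid line was treated with titrated compounds for 24 hours, and viable cell number estimated from luciferase-based ATP luminescence.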
# [15] = Cell Viability - LYMP2-003 (AID 965);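 note: cells exposed to compounds for 24 h before reading; nearly all actives have a fitted effect of over 50% in size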; note: potency is the fitted concentration of half-maximal effect
# Summary of the method: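 qHTS, human lymphoblastoid line, 2500 cells/well, complete medium. 24 h drug, 37 C. ATP-based luminescent readout; Hill-fit AC50.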
# [16] = Cell Viability - LYMP2-026 (AID 989);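 note: cells exposed to compound for 24 h at 37 °C; nearly all actives have a fitted effect of over 50% in size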; note: potency is the fitted concentration of half-maximal effect
# Summary of the method: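 Acute toxicity screen in complete culture medium, with 24 hr compound exposure at 37 C. Viability read as cellular ATP via luciferase reaction, with tetraoctylammonium bromide (6.4pM to 92 uM) as positive control.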
# [17] = Cell Viability - LYMP1-002 - Assay at 24 hr (AID 993); note: potency is the fitted concentration of half-maximal effect
# Summary of the method: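 Viability was judged from intracellular ATP using a luciferase read-out, following a 24-hour compound incubation at 37 C of lymphoblastoid cells seeded at 2500 per well. Concentration-response data were fitted to the Hill equation for AC50.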
# [18] = qHTS Assay for Identification of Small Molecule Inducers of Hypoxia Response (AID 2120; active = well fitted curve in the direction sought with a large enough effect in the signal ratio, with a control signal flat, not every such curve was filed as active; the % refers to the signal ratio)
# Summary of the method: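 HRE-bla ME-180, 2500 cells/well, 0.5% dialyzed FBS medium; cpd titration, 17 h 37 degrees C; CCF4 2.5 h RT; Ex 405, Em 460/530 ratio -> %Activity, AC50.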
# [19] = molecular target: Peroxisome proliferator-activated receptor alpha (Homo sapiens) (UniProt Q07869); assay: qHTS assay for small molecule agonists of the peroxisome proliferator-activated receptor alpha (PPARalpha) signaling pathway (AID 651778); details: PathHunter PPARalpha complementation, chemiluminescence, 6 h; max response: stronger effect = higher value
# Peroxisome proliferator-activated receptor alpha (Homo sapiens), sequence (Q07869 whole entry, looked up): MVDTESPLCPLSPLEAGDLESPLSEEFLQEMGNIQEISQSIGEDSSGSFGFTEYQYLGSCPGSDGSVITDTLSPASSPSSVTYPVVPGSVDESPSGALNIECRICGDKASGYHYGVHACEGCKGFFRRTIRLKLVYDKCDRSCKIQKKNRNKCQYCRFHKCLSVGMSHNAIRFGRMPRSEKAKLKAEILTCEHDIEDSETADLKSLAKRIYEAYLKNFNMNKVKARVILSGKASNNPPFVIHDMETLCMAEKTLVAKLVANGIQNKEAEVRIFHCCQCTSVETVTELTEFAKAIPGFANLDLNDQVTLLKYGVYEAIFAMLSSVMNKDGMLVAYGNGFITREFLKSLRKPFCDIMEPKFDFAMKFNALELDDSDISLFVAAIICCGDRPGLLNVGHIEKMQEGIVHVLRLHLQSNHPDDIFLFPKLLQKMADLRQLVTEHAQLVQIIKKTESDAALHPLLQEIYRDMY
# Summary of the method: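 Cells plated at 2,000/well and held overnight at 37 C, 5% CO2, then compound added by pin tool for 6 hr; after PathHunter detection reagent and 60 min at room temperature, chemiluminescence from enzyme complementation was read.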
# [20] = qHTS assay for cell viability of the p53RE-bla HCT-116 cell line (AID 743292); note: nearly all actives have a fitted effect of over 55% in size; note: potency is the fitted concentration of half-maximal effect
# Summary of the method: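 ATP-based luminescent viability (CellTiter-Glo, 30 min RT) after 16 h compound treatment at 37 C of p53RE-bla HCT-116 cells, seeded at 4,000 cells/well and rested 5 h before dosing.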
smiles,measurement,setting,value
C[Si](C)(C)Cl,Potency,[1],inactive
same,Potency,[2],inactive
same,Potency,[3],inactive
same,Potency,[4],inactive
same,Potency,[5],inactive
same,outcome,[6],inactive
same,outcome,[7],inactive
same,outcome,[8],inactive
same,outcome,[9],inactive
same,outcome,[10],inactive
same,Potency,[11],inactive
same,Potency,[12],inactive
same,Potency,[13],inactive
same,Potency,[14],inactive
same,Potency,[15],inactive
same,Potency,[16],inactive
same,Potency,[17],inactive
same,Potency,[18],inactive
same,max response,[19],-1.44%
same,Potency,[20],inactive
OC1CCCCC1,Potency,[1],inactive
same,Potency,[2],inactive
same,Potency,[3],inactive
same,Potency,[4],inactive
same,Potency,[5],inactive
same,outcome,[6],inactive
same,outcome,[7],inactive
same,outcome,[8],inactive
same,outcome,[9],inactive
same,outcome,[10],inactive
same,Potency,[11],inactive
same,Potency,[12],inactive
same,Potency,[13],inactive
same,Potency,[14],inactive
same,Potency,[15],inactive
same,Potency,[16],inactive
same,Potency,[17],inactive
same,Potency,[18],inactive
same,max response,[19],-5.19%
same,Potency,[20],inactive
O=[N+]([O-])c1cc(N(CCO)CCO)ccc1NCCO,Potency,[3],inactive
same,Potency,[4],inactive
same,Potency,[5],inactive
same,outcome,[6],inactive
same,outcome,[7],inactive
same,outcome,[8],inactive
same,outcome,[9],inactive
same,outcome,[10],inactive
same,Potency,[11],inactive
same,Potency,[13],inactive
same,Potency,[14],inactive
same,Potency,[16],inactive
same,Potency,[18],inactive
same,max response,[19],-11.2% and -4.73%
same,Potency,[20],inactive
Oc1cc(Cl)cc(Cl)c1Cl,Potency,[1],inactive
same,Potency,[2],inactive
same,Potency,[3],inactive
same,Potency,[4],inactive
same,Potency,[5],inactive
same,outcome,[6],inactive
same,outcome,[7],inactive
same,outcome,[8],inactive
same,outcome,[9],inactive
same,outcome,[10],inactive
same,Potency,[11],inactive
same,Potency,[12],inactive
same,Potency,[13],inactive
same,Potency,[14],inactive
same,Potency,[15],inactive
same,Potency,[16],inactive
same,Potency,[17],inactive
same,Potency,[18],inactive
same,max response,[19],6.36%
same,Potency,[20],inactive
CC/C=C/C/C=C/C/C=C/CCCCCCCC(=O)OCC,Potency,[1],inactive
same,Potency,[2],inactive
same,Potency,[3],inactive
same,Potency,[4],inactive
same,Potency,[5],inactive
same,outcome,[6],inactive
same,outcome,[8],inactive
same,outcome,[9],inactive
same,outcome,[10],inactive
same,Potency,[11],inactive
same,Potency,[13],50.1 µM (active)
same,Potency,[14],inactive
same,Potency,[15],31.6 µM (active)
same,Potency,[16],50.1 µM (active)
same,Potency,[18],inactive
same,max response,[19],19.5%
same,Potency,[20],inactive
C=C1CC[C@H](O)C/C1=C/C=C1\CCC[C@]2(C)[C@@H]([C@H](C)CCCC(C)C)CC[C@@H]12,Potency,[1],39.8 µM (active)
same,"activity change, negative = cytotoxicity",[2],-102% (active)
same,Potency,[3],31.6 µM (active)
same,Potency,[4],inactive
same,Potency,[5],31.6 µM (active)
same,outcome,[6],inactive
same,outcome,[9],inactive
same,outcome,[10],inactive
same,Potency,[12],50.1 µM (active)
same,Potency,[13],39.8 µM (active)
same,Potency,[15],39.8 µM (active)
same,Potency,[17],50.1 µM (active)
same,Potency,[18],inactive
same,max response,[19],-0.403%
Cc1cc(-c2ccc(N=Nc3cc(S(=O)(=O)O)c4ccccc4c3N)c(C)c2)ccc1N=Nc1cc(S(=O)(=O)O)c2ccccc2c1N,Potency,[1],25.1 µM (active)
same,Potency,[3],inactive
same,Potency,[4],inactive
same,Potency,[5],inactive
same,outcome,[6],inactive
same,outcome,[7],inactive
same,outcome,[8],inactive
same,outcome,[9],inactive
same,outcome,[10],inactive
same,Potency,[11],inactive
same,Potency,[14],inactive
same,Potency,[15],inactive
same,Potency,[16],inactive
same,Potency,[17],inactive
same,Potency,[18],inactive
same,max response,[19],-11.9%
O=C=Nc1ccc(Cl)c(Cl)c1,Potency,[4],inactive
same,Potency,[5],inactive
same,outcome,[6],inactive
same,outcome,[7],inactive
same,outcome,[8],inactive
same,outcome,[9],inactive
same,outcome,[10],inactive
same,Potency,[11],inactive
same,Potency,[12],inactive
same,Potency,[14],inactive
same,Potency,[15],inactive
same,Potency,[16],inactive
same,Potency,[17],inactive
same,Potency,[18],inactive
same,max response,[19],21.6%
same,Potency,[20],inactive
CC1=C(/C=C/C(C)=C/C=C/C(C)=C/C=O)C(C)(C)CCC1,Potency,[1],31.6 µM (active)
same,Potency,[2],31.6 µM (active)
same,Potency,[4],39.8 µM (active)
same,outcome,[6],inactive
same,Potency,[11],31.6 µM (active)
same,Potency,[13],50.1 µM (active)
same,Potency,[14],50.1 µM (active)
same,Potency,[15],50.1 µM (active)
same,Potency,[16],50.1 µM (active)
same,Potency,[17],50.1 µM (active)
same,Potency,[18],inactive
same,max response,[19],-2.8%
same,Potency,[20],50.1 µM (active)
C1CCCNCC1,Potency,[1],inactive
same,Potency,[2],inactive
same,Potency,[3],inactive
same,Potency,[4],inactive
same,Potency,[5],inactive
same,outcome,[6],inactive
same,outcome,[7],inactive
same,outcome,[8],inactive
same,outcome,[9],inactive
same,outcome,[10],inactive
same,Potency,[11],inactive
same,Potency,[12],inactive
same,Potency,[13],inactive
same,Potency,[14],inactive
same,Potency,[15],inactive
same,Potency,[16],inactive
same,Potency,[17],inactive
same,Potency,[18],inactive
same,max response,[19],0.101%
same,Potency,[20],inactive
Oc1cc2c(cc1O)[C@H]1c3ccc(O)c(O)c3OC[C@@]1(O)C2,Potency,[3],inactive
same,Potency,[4],inactive
same,Potency,[5],inactive
same,outcome,[6],inactive
same,outcome,[7],inactive
same,outcome,[8],inactive
same,outcome,[9],inactive
same,outcome,[10],inactive
same,Potency,[11],inactive
same,Potency,[15],31.6 µM (active)
same,Potency,[16],39.8 µM (active)
same,Potency,[18],inactive
same,max response,[19],-1.65%
CN(C)c1ccc(C(=N)c2ccc(N(C)C)cc2)cc1,Potency,[4],inactive
same,outcome,[6],inactive
same,outcome,[7],inactive
same,outcome,[9],inactive
same,outcome,[10],inactive
same,Potency,[11],inactive
same,Potency,[13],50.1 µM (active)
same,Potency,[14],inactive
same,Potency,[17],inactive
same,Potency,[18],inactive
same,max response,[19],-0.198%
same,Potency,[20],inactive
O=C(O)c1cc(N=Nc2ccc([N+](=O)[O-])cc2)ccc1O,Potency,[1],inactive
same,Potency,[2],inactive
same,Potency,[3],inactive
same,Potency,[4],inactive
same,Potency,[5],inactive
same,outcome,[6],inactive
same,outcome,[7],inactive
same,outcome,[8],inactive
same,outcome,[9],inactive
same,Potency,[11],inactive
same,Potency,[12],inactive
same,Potency,[13],inactive
same,Potency,[14],inactive
same,Potency,[15],inactive
same,Potency,[17],inactive
same,max response,[19],-12.2%
same,Potency,[20],inactive

# Source: PubChem BioAssay (NCATS)
